Hits are enriched below; roughly 19% of the tested compounds scored in any of these assays.
HT1080 IDH1KD tx: kills HT-1080 cells with IDH1 knockdown. HT-1080 IDH1 knockdown viability, ATP luminescence, 48 h. Potency, µM (top dose mostly 46.1 µM), for the others: at the highest dose activity, negative = toxicity, usual class: cytotoxic. 360,000 tested, 2% active;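 further: potency means the concentration at half of the fitted maximal effect; 0% = DMSO wells and -100% = cell-free medium wells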
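Cytotoxicity counter-line: IDH1KD HT-1080, 48 h, CellTiter-Glo. Curves classed by r2, magnitude and activity.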
DT40 TDP1 no CPT: qHTS for Inhibitors of human tyrosyl-DNA phosphodiesterase 1 (TDP1): qHTS in cells in absence of CPT; DT40 Tdp1-/- hTDP1 cells, no CPT, ATP luminescence, 48 h; Potency, µM (series often up to 46.2 µM), inactives show at the highest dose activity change, negative = growth inhibition, usual class: inhibitors; 420,000 tested, 15% active; AID 686978, 2013; further: potency means the concentration at half of the fitted maximal effect; nearly all actives have a fitted effect of over 55% in size
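A cellular qHTS used chicken DT40 cells lacking endogenous Tdp1 but carrying stably transfected human TDP1. Compounds were applied without camptothecin, and cell growth kinetics were judged by ATP-dependent luminescence after ≥48 hr.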
TDP1 cell CPT: growth inhibition of DT40 Tdp1-/-;hTDP1 cells with camptothecin (screen for TDP1 inhibitors); chicken DT40 Tdp1-/-;hTDP1 cells + 20 nM CPT, ATP luminescence, 48 h; Potency, µM (doses to about 46.2 µM), for inactives: top-dose activity change, negative = growth inhibition, most hits filed as inhibitors; 420,000 tested, 12% active; AID 686979; further: potency means the concentration at half of the fitted maximal effect; nearly all actives have a fitted effect of over 55% in size
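Chicken DT40 Tdp1-/- cells complemented with human TDP1, 400 cells/well, exposed to compounds plus 20 nM camptothecin for at least 48 h at 37 C; viability read as ATP content by CellTiter-Glo luminescence.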
IL-1B inflam inh: inhibitors of inflammasome signaling (IL-1 beta secretion) | THP-1 LPS/ATP IL-1B secretion, AlphaLISA, 16 h; active compounds read low | activity change, % at 57.5 µM | 360,000 tested, 4.7% active | AID 743279; in the data active means activity change below about -50%; inconclusive means mostly about -30% to -49%
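THP-1 cells pretreated 1 hr with compounds (up to 57.5 uM final), then stimulated with LPS (250 ng/mL final) plus ATP (1.25 mM final); secreted IL-1B measured by AlphaLISA after 16 hr, decreased signal indicating inhibition.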
HT1080NT lethal: kills 2HG-producing HT-1080-NT fibrosarcoma cells. HT-1080-NT fibrosarcoma viability, CellTiter-Glo ATP luminescence, 48 h. Potency, µM (highest dose often 46.1 µM), for the others: at the top dose activity, negative = less viability, hits mostly cytotoxic. 360,000 tested, 1.6% active. AID 686970;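 further: NT is the 2HG producing partner of a matched IDH1 knockdown line; potency means the concentration at half of the fitted maximal effect; 0% = DMSO-treated cells and -100% = media-only wells without cells; nearly all actives have a fitted effect of over 55% in size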
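Fibrosarcoma NT cells, 750 per well in 5% FBS RPMI, were exposed to compound for 48 hours. Viability: CellTiter-Glo luminescence.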
Active calls of the source: *; i = inactive; ? = inconclusive; . = no result shown. Unless noted, the call rests on the fitted dose curve; in most records, active means well fitted curve in the direction sought with a large enough effect; inconclusive means small, poorly fitted or top-dose-only effect, or another doubt; inactive means no such curve, though single readings can be large; an effect the other way counts as inactive or inconclusive. Unless noted, on the % scale 0 is the no-effect control and ±100 the full control effect.

SMILES	HT1080 IDH1KD tx	DT40 TDP1 no CPT	TDP1 cell CPT	IL-1B inflam inh	HT1080NT lethal
C[C@@H]1CN([C@H](C)CO)S(=O)(=O)c2ccc(Br)cc2O[C@@H]1CN(C)C(=O)NC1CCCC1	-5%	?	?	-11	-1%
COc1ccc(C2CC(c3ccccc3C(F)(F)F)=NN2c2ccc(S(N)(=O)=O)cc2)cc1 (stereo not drawn)	?	?	?	-4	?
CC1CCCCC1Nc1nc2ccc(Cl)cc2n2cnnc12 (stereo not drawn)	?	?	?	0	?
COC(C(=O)N/N=C(\C)c1ccc(O)cc1)c1ccccc1 (stereo not drawn)	6%	-15%	-12%	7	-4%
CCOc1ccc(-c2nnn(CC(=O)c3ccc4c(c3)OCCO4)n2)cc1OCC	?	18µM*	?	-9	1%
Cc1ccc(CN(C)C(=O)CSc2nnc3n2CCCCC3)c(C)c1	-4%	?	-19%	0	-5%
COc1ccc(N(CC(=O)Nc2cc(Cl)ccc2OC)S(=O)(=O)c2c(C)noc2C)cc1	12µM*	4.1µM*	3.3µM*	0	?
O=C(C1CCN(CCCc2ccccc2)CC1)N(CCc1ccccc1)Cc1ccccc1	?	15µM*	?	?	?
COCCN(Cc1cc2cc3c(cc2nc1Cl)OCO3)C(=O)c1ccc(C)cc1	-12%	13µM*	?	29	-14%
C[C@H]1O[C@H](C2CCCC2)CC2=C1C(=O)OC(C)(C)O2	0%	-20%	-1%	10	21%
CCOC(=O)N1CCN(Cc2nc3cc(NC(=O)c4ccc(F)cc4)ccc3n2C(C)C)CC1	.	1µM*	0.92µM*	.	.
COc1ccc(NC(=O)C(c2cc3ccccc3o2)n2c(=O)c(-c3cc4ccccc4[nH]3)nc3ccccc32)cc1 (stereo not drawn)	-30%	?	?	20	-18%
O=C(NCCc1ccccc1)c1coc(=O)c(Br)c1	23µM*	0.58µM*	0.82µM*	-99*	21µM*
CCOc1ccc(C(=O)NCCn2cc(SCC(=O)Nc3ccccc3)c3ccccc32)cc1	.	23µM*	?	.	.
Cc1nc2ccccn2c1C(=O)CSc1cccc(Cl)c1	-5%	?	?	-70*	1%
O=C(CCN1CCOCC1)NNC(=S)NC(=O)c1ccc(Br)cc1	-5%	13µM*	15µM*	4	-13%
CCc1ccc2oc(-c3ccc(C)c(NC(=O)Cc4ccccc4)c3)nc2c1	.	-19%	-21%	.	.
COc1ccc(NC(=O)c2nc(SCc3ccc(F)cc3)ncc2Cl)cc1	.	?	-11%	.	.
Cc1ccc(C)c(N2CCN(C(=O)CN(C)S(=O)(=O)c3ccc4c(c3)CCC(=O)N4)CC2)c1	-6%	16µM*	?	-8	0%
C[N+]1(CC(=O)Nc2ccccc2Cl)CCN(C(=O)c2cccs2)CC1	12%	-13%	2%	-29	6%
C[C@@H]1CN([C@H](C)CO)C(=O)CCCn2nncc2CO[C@H]1CN(C)Cc1ccc(-c2ccccc2)cc1	-7%	?	?	7	-7%
CC(=O)N(c1ccc(Cl)cc1)C1SC(=O)N(c2ccccc2)C1=O (stereo not drawn)	18%	?	-6%	.	16%
Cc1nc2ccccn2c1C(=O)Nc1ccc(Cl)cc1	-16%	?	-23%	13	-2%
CCNC(=O)c1nn(-c2ccccc2C)nc1CO	.	-1%	11%	.	.
